Measured values published in PubChem BioAssay AID651622 (National Center for Advancing Translational Sciences (NCATS), 2012).
The source made the active and inactive calls.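 The calls were made as follows: active = inhibition of the USP46/UAF1 deubiquitinase of at least 60% at 114 µM in the gel test; inconclusive = inhibition from 30% up to under 60%; inactive = inhibition below 30%.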

These molecules were tested against Ubiquitin carboxyl-terminal hydrolase 46 (Homo sapiens) + WD repeat-containing protein 48 (Homo sapiens) (UniProt P62068+Q8TAF3) (assay: Inhibitors of USP1/UAF1: SAR in USP46/UAF1 diubiquitin SDS-PAGE gel assay). Conditions: USP46/UAF1 K63 diubiquitin cleavage; series mostly up to 114 µM; inhibition: at the top concentration.
Chain of Ubiquitin carboxyl-terminal hydrolase 46 (Homo sapiens) + WD repeat-containing protein 48 (Homo sapiens) (P62068 whole entry, looked up): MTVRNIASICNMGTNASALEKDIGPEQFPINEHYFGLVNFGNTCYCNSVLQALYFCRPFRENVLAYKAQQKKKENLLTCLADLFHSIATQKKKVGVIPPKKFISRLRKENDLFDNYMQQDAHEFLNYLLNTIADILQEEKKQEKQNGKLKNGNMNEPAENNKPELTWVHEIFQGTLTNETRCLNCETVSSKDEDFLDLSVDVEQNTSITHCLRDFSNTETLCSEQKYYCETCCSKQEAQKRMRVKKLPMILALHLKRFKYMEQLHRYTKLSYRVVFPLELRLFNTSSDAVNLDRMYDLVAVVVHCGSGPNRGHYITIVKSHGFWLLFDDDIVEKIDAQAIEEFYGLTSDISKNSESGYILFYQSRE
Chain of Ubiquitin carboxyl-terminal hydrolase 46 (Homo sapiens) + WD repeat-containing protein 48 (Homo sapiens) (Q8TAF3 whole entry, looked up): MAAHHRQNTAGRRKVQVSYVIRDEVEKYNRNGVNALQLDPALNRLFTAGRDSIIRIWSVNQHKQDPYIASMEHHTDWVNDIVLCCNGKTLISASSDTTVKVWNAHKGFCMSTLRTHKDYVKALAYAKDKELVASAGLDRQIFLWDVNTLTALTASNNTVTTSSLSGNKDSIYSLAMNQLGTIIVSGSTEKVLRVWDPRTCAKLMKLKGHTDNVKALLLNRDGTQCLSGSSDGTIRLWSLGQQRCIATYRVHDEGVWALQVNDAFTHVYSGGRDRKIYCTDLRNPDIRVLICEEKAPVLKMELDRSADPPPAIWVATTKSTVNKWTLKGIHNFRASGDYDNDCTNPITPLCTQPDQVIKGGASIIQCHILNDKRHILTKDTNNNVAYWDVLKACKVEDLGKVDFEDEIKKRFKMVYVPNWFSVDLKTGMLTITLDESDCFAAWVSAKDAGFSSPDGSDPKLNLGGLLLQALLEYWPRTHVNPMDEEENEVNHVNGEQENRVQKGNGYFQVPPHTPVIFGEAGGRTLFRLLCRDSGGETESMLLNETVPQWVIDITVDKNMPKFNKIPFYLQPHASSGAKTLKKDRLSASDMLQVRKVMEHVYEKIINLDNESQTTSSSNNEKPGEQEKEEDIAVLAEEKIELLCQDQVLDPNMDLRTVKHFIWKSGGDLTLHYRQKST
Description: Deubiquitinating enzymes (DUBs) are a class of enzymes that can cleave isopeptide bond formed between the C-terminal carboxylate of ubiquitin and a lysine side-chain amino group on the target protein. Among them, ubiquitin specific proteases (USPs) constitute the largest DUB family. Human USPs are emerging as promising targets for pharmacological intervention because of their connection to a number of human diseases, including prostate, colon and breast cancer (1, 2), pediatric acute lymphoblastic leukemia (3), and familial cylindromatosis (4). The advantage of inhibiting USPs lies in the potential specificity of therapeutic intervention that can lead to better efficacy and reduce nonspecific side effects. In a collaboration between the University of Delaware and the NIH Chemical Genomics Center, a high-throughput screen assay was developed to screen for USP1/UAF1 inhibitors (5). […]
The inhibition assay contains 100 nM USP46/UAF1, 2 microM K63 linked diubiquitin, and inhibitors at varied concentrations (0.08 microM - 114 microM). […] The intensity of the individual diubiquitin and monoubiquitin band was quantified using Quantity One 4.3.1 (Biorad, Hercules, CA). The percentage of the conversion was determined and used to calculate the reaction rate. […]
In the case of `Cc1cnc(-c2ccccc2C(C)C)nc1NCc1ccc(-n2ccnn2)cc1`, the “inhibition” value is reported as 9% (inactive).
